Screen size: about 190,000 compounds; about 3,500 (1.8%) were called active. This excerpt belongs to a sample that is enriched for actives. A number with no mark means an inactive call.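 How the source made its calls: active means inhibition above a set limit, 3 SD over mean compound inhibition (cut at about 8.4% in these data); inactive means the rest.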
assay: inhibitors of the yeast RAM network, primary screen, dse1pr::URA3 reporter, 5-FOA selection (AID 868);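 further: 0% = DMSO-only wells with no growth and 100% = 10 µM 1-NA-PP1 full growth; inhibition rescues growth on 5-FOA so higher OD means more RAM inhibition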; details: S. cerevisiae dse1pr::URA3 reporter, 5-FOA growth OD615, 2 d; at 50 µM; hits give high values; analog-sensitive cbk1-as2 kinase mutant strain

First: Cc1sc2c(c1C)c(=O)n(-c1ccccc1)c(=O)n2CC(=O)NCC1CCCO1 (stereo unspecified)
Second: CCCCC(=O)Nc1cc(C)c2c(=O)oc3ccccc3c2n1
The inhibition of the first is lower: 1.92% for the first, 7.85% for the second.

First: O=C(O)/C=C/C(=O)NNc1ccc([N+](=O)[O-])cc1
Second: CCCCN(C)c1ccc([N+](=O)[O-])cc1
The inhibition of the first is higher: 0.13% for the first, -1.26% for the second.

First: CCOCCCNC(=O)C(NC(=O)c1ccccc1O)c1ccccc1 (stereo unspecified)
Second: CCOc1ccccc1/C=N/NC(=O)CNC(=O)COc1ccccc1
The inhibition of the first is lower: 0% for the first, 1.01% for the second.

Compared with `Cc1ccc(-n2nc(C)c(/C=N/NC(=O)c3cccs3)c2Cl)cc1`, `Cc1ccc(-c2csc(NC(=O)c3cccs3)n2)cc1` is lower in inhibition: 5.29% for the first, 3.07% for the second.

First: Cc1nn(-c2ccccc2)c(C)c1NC(=O)CCl
Second: Cc1nn(-c2ccccc2)c(C)c1/C=C/C(=O)OC(C)C(N)=O (stereo unspecified)
The inhibition of the first is higher: 3.63% for the first, 1.08% for the second.

Going from `Cc1nn(-c2ccccc2)c(Cl)c1C(=O)Nc1ccccc1` to `CC1=C(C(=O)Nc2ccccc2)C(c2ccco2)C(C#N)=C(SCC(N)=O)N1` (stereo unspecified), the inhibition falls from 6.51% to -0.14%.

Going from `OCC(CO)(CO)NCc1ccc(-c2ccccc2)cc1` to `O=C(NC1CC1)c1ccc(-c2ccccc2)cc1`, the inhibition falls from 1.38% to 1.25%.

Compared with `COC(=O)N/N=C/c1ccc(/C=N/NC(=O)OC)cc1`, `COc1ccc(/C(C)=N/NC(=O)CCC(=O)Nc2ccc(Cl)cc2Cl)c(OC)c1` is lower in inhibition: 1.05% for the first, 0.4% for the second.

Going from `COc1cc(C)c(S(=O)(=O)N2CCOCC2)c(C)c1C` to `COc1cc(NC(=O)N2CCOCC2)cc(OC)c1`, the inhibition falls from 0.98% to 0.39%.

First: Cc1ccc(N=Cc2c(O)cc(C)oc2=O)c(C)c1
Second: Cc1noc(C)c1COc1ccc2ccc(=O)oc2c1
The inhibition of the first is higher: 0.38% for the first, 0.12% for the second.

Going from `Cc1ccc(-n2c(O)c(C=Nc3ccc(S(=O)(=O)Nc4ncccn4)cc3)c3ccccc3c2=O)cc1C` to `COc1ccccc1Oc1ccc(S(=O)(=O)Nc2cccnc2)cc1`, the inhibition falls from 7.54% to -0.91%.

Going from `C/C(CC(=O)N1CCN(C=O)CC1)=N\NC(=O)c1ccc(Br)cc1` to `CCOC(=O)N1CCN(C(=O)c2cc3c(ccc4ccccc43)oc2=O)CC1`, the inhibition rises from 2.35% to 4.45%.

Compared with `Cc1ccc2[nH]c(C)c(CCNC(=O)NC3CCCCC3)c2c1`, `Cc1ccc(Cl)cc1NC(=O)COC(=O)C1CCCCC1` is higher in inhibition: 1.04% for the first, 1.91% for the second.

Compared with `CC(=O)N(CCCN(C)C)c1nc2ccc(C)cc2s1`, `Cc1ccc(SCC(=O)c2sc(-c3ccccc3)nc2C)cc1` is lower in inhibition: 3.5% for the first, 2.13% for the second.

Going from `CC(C)c1cc(NCc2ccccn2)n2c(nc3ccccc32)c1C#N` to `COc1ccc(C2CC(=O)n3c(nc4ccccc43)S2)cc1OC` (stereo unspecified), the inhibition rises from -0.26% to 3.3%.

Going from `C=C(C)CNC(=S)N/N=C/c1ccccc1OCC(=O)O` to `Cc1cc2[nH]ncc2cc1NC(=S)NC(=O)c1ccccc1`, the inhibition rises from 0% to 3.3%.

First: O=[N+]([O-])c1cc(S(=O)(=O)CCCN2CCOCC2)ccc1F
Second: COc1cc(C(=S)N2CCOCC2)cc(OC)c1OC(=O)c1cc([N+](=O)[O-])c(C)c([N+](=O)[O-])c1
The inhibition of the first is lower: -0.13% for the first, 3.68% for the second.

Compared with `COc1cc(OC)c(C(=O)OC(C)C(=O)Nc2cc(C(F)(F)F)ccc2Cl)cc1OC` (stereo unspecified), `COC(=O)Cn1c(=NC(=O)c2cc(OC)c(OC)c(OC)c2)sc2cc(OC)ccc21` is higher in inhibition: 0.5% for the first, 5.03% for the second.

Compared with `COC(=O)c1ccc(CN2CCC(CO)(Cc3ccc(OC)cc3)CC2)cc1`, `Cc1ccc(CN2CCN(Cc3ccc4ncccc4c3)CC2CCO)cc1` (stereo unspecified) is lower in inhibition: 1.4% for the first, 0.13% for the second.

First: COc1ccc(-c2ccc(CCC(=O)O)n2NC(=O)c2ccc(C(C)(C)C)cc2)cc1
Second: Cc1ccc(C(=O)NC(=S)Nc2ccccc2C)cc1
The inhibition of the first is higher: 5.38% for the first, -0.37% for the second.

First: O=C(/C=C/c1ccc2c(c1)OCO2)NCc1cn2cc(Cl)ccc2n1
Second: Cc1ccc(SCC(=O)Nc2ccc3c(c2)OCCO3)cc1
The inhibition of the first is higher: 3.64% for the first, 0.6% for the second.

Compared with `Cc1ccc(Cl)cc1NC(=O)COC(=O)CC(C)(C)C`, `O=C(COC(=O)c1cc2c(s1)CCCC2)NCc1ccccc1Cl` is higher in inhibition: -1.53% for the first, 4.18% for the second.

Compared with `O=C(O)c1n[nH]nc1-c1ccccc1`, `O=C(O)CCC(=O)N(Cc1ccco1)c1nc(-c2ccccc2)cs1` is higher in inhibition: 0.27% for the first, 3.13% for the second.

Going from `C=CCOC(=O)C1=C(C)OC(N)=C(C#N)C1c1ccc(F)cc1` (stereo unspecified) to `Cc1ccc(C2CC(=O)NC(SCC(=O)OCc3ccccc3)=C2C#N)o1` (stereo unspecified), the inhibition falls from 1.6% to 0.38%.

Compared with `CCOC(=O)CSC1=C(C#N)C(c2sccc2C)CC(=O)N1` (stereo unspecified), `Cc1cccc(CSc2nnc(C)c(=O)n2N)c1` is higher in inhibition: 0% for the first, 0.13% for the second.

First: S=c1ccc2ccccc2[nH]1
Second: O=C1Oc2ccccc2C(=O)/C1=C/c1ccccc1O
The inhibition of the first is lower: -0.88% for the first, 0.25% for the second.

First: Cc1cccc(OCCNC(=O)CSc2ccc(C(F)(F)F)cc2[N+](=O)[O-])c1
Second: COC(=O)Cc1ccc(Oc2ncc(C(F)(F)F)cc2Cl)cc1
The inhibition of the first is higher: 3.14% for the first, 0.6% for the second.

Going from `COc1ccc(N2CCN(C(C)=C3C(=O)c4ccccc4C3=O)CC2)cc1` to `NC(=O)COC(=O)c1cc(S(=O)(=O)N2CCN(c3ccccc3)CC2)ccc1Cl`, the inhibition rises from -1.52% to 5.02%.

First: CN(C)c1ccc(C(=S)N2CCN(C(=S)Nc3ccc(Cl)cc3)CC2)cc1
Second: O=C(COC(=O)c1ccccc1C(=O)N1CCN(c2ccccc2)CC1)NCc1ccccc1
The inhibition of the first is higher: 4% for the first, 1.15% for the second.

Going from `O=C(CCCN1C(=O)/C(=C\c2ccco2)SC1=S)Nc1cccc2ccccc12` to `O=C(CCCN1C(=O)/C(=C/c2ccccc2)SC1=S)Nc1ccc(O)cc1`, the inhibition falls from 4.94% to 0.63%.

Going from `CCOC(=O)Cc1ncccc1C(=O)Nc1ccc(OC(F)(F)F)cc1` to `O=C(Nc1cccc(C(F)(F)F)c1)c1cnccn1`, the inhibition rises from -0.27% to 3.61%.

Compared with `Cc1ccccc1NS(=O)(=O)CCCCC(Cl)(Cl)Cl`, `CCC1CCCCN1CCCNC(=O)c1cc2c(Cl)nc3ccccc3c2s1` (stereo unspecified) is higher in inhibition: 1.86% for the first, 1.99% for the second.

Compared with `O=C(CN1C(=O)NC2(CCCCCC2)C1=O)NC1CC1`, `CCc1ccccc1NC(=S)N(CCN1CCCCCC1)Cc1ccco1` is higher in inhibition: -0.87% for the first, -0.63% for the second.

Going from `Cc1ccc2nc(COc3ccc(N(C)S(=O)(=O)c4ccccc4)cc3)cc(=O)n2c1` to `COc1cccc(C2CC(c3ccccc3)=NN2S(=O)(=O)c2ccccc2)c1OC` (stereo unspecified), the inhibition rises from 2.17% to 2.56%.

First: N#Cc1ccc(-c2nc3cc(C#N)c(C#N)cc3nc2-c2ccccc2)cc1C#N
Second: C/C(N)=C(/C#N)C(=O)COC(=O)c1cc(-c2ccccc2)nc2ccc(Br)cc12
The inhibition of the first is lower: 1.25% for the first, 3.84% for the second.

Compared with `CN1CCNC(=O)C1CC(=O)N1CC=C(c2ccc(F)cc2)CC1` (stereo unspecified), `Cc1nc2c(C(=O)NCc3cccs3)cnn2c(C)c1Cc1ccc(F)cc1` is higher in inhibition: -0.5% for the first, 1.27% for the second.

First: NC(=O)C[n+]1cccc(C(N)=O)c1
Second: O=C(COC(=O)Cn1cnc2ccccc2c1=O)NCc1ccccc1Cl
The inhibition of the first is higher: 1.51% for the first, 0% for the second.

First: Cc1ccc2[nH]cc(CCNC(=O)c3ccc([N+](=O)[O-])cc3)c2c1
Second: O=C1c2ccccc2C(=O)N1CCCc1nc(-c2ccccc2)no1
The inhibition of the first is lower: -1.27% for the first, 3.93% for the second.

Compared with `Cc1cccc(C2=N/C(=C/c3cccs3)C(=O)O2)c1`, `CCN(CC)CC1(O)CCN(C(=O)c2ccc(Cl)c(Cl)c2)CC1` is lower in inhibition: 4.44% for the first, 1.77% for the second.

With `Cc1ccc(C(=O)/C=C/c2c(C)nn(-c3ccccc3)c2Cl)cc1` the inhibition was 14.1% (active).
In the case of `Cc1nn(-c2ccccc2)c(Cl)c1/C=C/C(=O)c1ccc(O)cc1`, the inhibition was 8.5% (active).
In the case of `Cc1ccc(N=Cc2c(O)n(-c3nccs3)c(=O)c3ccccc23)c(C)c1`, the inhibition was 8.99% (active).
With `C=CCc1ccccc1OCC(=O)N/N=C/c1ccccc1OCC` the inhibition was 12.4% (active).
For `COc1ccc(/C(C)=N/Nc2cc(C(F)(F)F)ccc2Cl)c(OC)c1`, the inhibition was 13.5% (active).
With `O=C(COC(=O)CCCNC(=O)c1ccc(Cl)cc1)Nc1cc(Cl)ccc1Cl` the inhibition was 14.2% (active).
In the case of `CCOC(=O)CSC1=C(C#N)C(c2ccco2)C(C(=O)OCc2ccccc2)=C(C)N1` (stereo unspecified), the inhibition was 17.6% (active).
In the case of `C=CCOC(=O)C1=C(C)NC(SCC(=O)OCC)=C(C#N)C1c1ccc(C)cc1` (stereo unspecified), the inhibition was 17.7% (active).
With `Cc1ccc(SCC(=O)c2cc(C)c(OC(=S)N(C)C)c(C)c2)cc1` the inhibition was 9.5% (active).
For `COc1ccc(/C=C2/SC(=O)N(CCCCCC(=O)Nc3ccccc3C(=O)O)C2=S)cc1`, the inhibition was 9.16% (active).
In the case of `Cc1cc(C)cc(NS(=O)(=O)c2ccc(Oc3ncc(C(F)(F)F)cc3Cl)cc2)c1`, the inhibition was 10.7% (active).
With `COc1c(Br)cc2c(C)c(C(=O)N3CCOCC3)oc2c1Br` the inhibition was 13.5% (active).
With `Cc1ccc(-c2csc(N(Cc3ccco3)C(=O)c3cccs3)n2)cc1` the inhibition was 8.42% (active).
In the case of `COc1ccccc1C1CC(=O)n2c(nc(-c3ccccc3)c2-c2ccccc2)S1` (stereo unspecified), the inhibition was 8.41% (active).
For `Cc1ccc2[nH]cc(CCCN3C(=O)c4ccccc4C3=O)c2c1`, the inhibition was 8.46% (active).
In the case of `Cc1ccc(NC(=S)NC(=O)c2ccc(-c3ccccc3)cc2)c(C)c1`, the inhibition was 8.7% (active).
With `CCOC(=O)c1c(C)nc2c(c1C)c(=O)oc1ccccc12` the inhibition was 18.6% (active).
For `O=C(COC(=O)/C(=C/c1cccs1)c1cccs1)NCc1ccccc1Cl`, the inhibition was 14% (active).
